Compounds with a hit are over-represented: about 9% of the library has one in this group of screens.
ALDH1A1 block = blocks purified human ALDH1A1 activity | Potency, µM (series often up to 75.3 µM), actives largely listed as inhibitors | P00352 | Purified ALDH1A1, NADH fluorescence, propionaldehyde substrate | 220,000 tested, 7.3% active
Target sequence (P00352 whole entry, looked up): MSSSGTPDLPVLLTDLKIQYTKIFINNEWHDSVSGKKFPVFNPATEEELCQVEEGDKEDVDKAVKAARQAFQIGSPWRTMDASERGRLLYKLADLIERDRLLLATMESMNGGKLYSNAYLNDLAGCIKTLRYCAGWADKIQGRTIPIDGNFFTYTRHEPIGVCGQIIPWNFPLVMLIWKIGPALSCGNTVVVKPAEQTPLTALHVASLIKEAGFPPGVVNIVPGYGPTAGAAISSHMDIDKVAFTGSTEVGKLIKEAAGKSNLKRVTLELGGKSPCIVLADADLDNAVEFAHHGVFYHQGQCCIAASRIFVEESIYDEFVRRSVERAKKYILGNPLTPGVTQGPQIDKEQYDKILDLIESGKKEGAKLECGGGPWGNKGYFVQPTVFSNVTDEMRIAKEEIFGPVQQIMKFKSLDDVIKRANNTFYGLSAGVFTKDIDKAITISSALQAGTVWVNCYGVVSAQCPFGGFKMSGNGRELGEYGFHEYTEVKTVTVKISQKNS
IMPase cell inh = IMPase inhibition in cells; P97697; CHO-M1 cells, IP1 accumulation, HTRF TR-FRET ratio; inhibition (IP1 accumulation), % at 46.1 µM; 120,000 tested, under 10 active; active means well fitted curve in the direction sought with a large enough effect in the signal ratio, not every such curve was filed as active; inconclusive means small, poorly fitted or top-dose-only effect, or a change in a side signal; inactive means no such curve, though single readings can be large or run the other way; the % refers to the signal ratio;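 further: cells stimulated with carbachol in lithium chloride buffer; higher means more IMPase inhibition seen as more IP1 and lower FRET ratio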
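Elevated IP1 in lysates lowers TR-FRET signal (665/620 ratio and 620 channel reported). Cells were CHO-M1, given carbachol (50 uM as added) plus 50mM LiCl, pH 7.4, 30 min, 37C; compounds titrated up to 46 uM; AC50 by Hill equation.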
HPGD block = HPGD (human) dehydrogenase inhibition | 150,000 tested, 4.3% active | P15428 | purified HPGD, NADH fluorescence kinetic, PGE2 substrate | Potency, µM, usual class: inhibitors | AID 894
Target sequence (P15428 whole entry, looked up): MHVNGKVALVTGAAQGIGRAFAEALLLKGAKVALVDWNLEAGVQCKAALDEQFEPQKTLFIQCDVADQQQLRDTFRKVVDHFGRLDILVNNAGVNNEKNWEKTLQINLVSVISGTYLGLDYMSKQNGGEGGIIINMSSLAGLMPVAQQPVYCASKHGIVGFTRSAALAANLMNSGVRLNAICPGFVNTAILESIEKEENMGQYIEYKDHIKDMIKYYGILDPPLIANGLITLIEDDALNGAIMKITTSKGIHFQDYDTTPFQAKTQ
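20 nM HPGD preincubated 15 min at room temperature with compound in 50 mM Tris-HCl pH 8, 0.01% Tween 20. Started with 1 mM NAD+ and 30 uM prostaglandin E2; NADH fluorescence (360/450 nm) read 5 times over 30-s intervals, last minus first.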
Large screens that a line does not name were inactive. Unless noted, the call rests on the fitted dose curve; in most records, active means well fitted inhibition curve with a large enough effect (not every such curve was filed as active); inconclusive means small, poorly fitted or top-dose-only effect, or another doubt; inactive means no such curve, though single readings can be large or run the other way.

Cc1nnc(SCC(=O)N2CCCC2)n(N)c1=O	none (no result: IMPase cell inh, HPGD block)
COc1cc([N+](=O)[O-])ccc1NC(=O)C[n+]1cccc(C)c1	ALDH1A1 block inconclusive, IMPase cell inh inconclusive
O=C1c2ccccc2-c2nnc(-c3ccc(F)cc3)cc21	none (no result: IMPase cell inh, HPGD block)
O=C(CSc1nc2cc(Cl)ccc2s1)N1CCCc2ccccc21	ALDH1A1 block 8.9µM, HPGD block inconclusive
COc1ccc(C(C#N)N2CCCCC2)cc1OC (centres undefined)	ALDH1A1 block inconclusive
Cc1ccc(N/C=C(\C#N)S(=O)(=O)c2ccccc2)cc1	none (no result: IMPase cell inh, HPGD block)
COC(=O)CSC1=C(C#N)C(c2ccc(C(C)C)cc2)CC(=O)N1 (centres undefined)	ALDH1A1 block inconclusive
O=C(NNC(=S)Nc1ccc(Cl)cc1)c1ccccc1OC(F)F	ALDH1A1 block 20µM (no result: IMPase cell inh)
O=C(NCc1ccccc1)c1cc(-c2ccncc2)nc2ccc(S(=O)(=O)N3CCOCC3)cc12	ALDH1A1 block 0.79µM (no result: IMPase cell inh)
CCOC(=O)c1c(NC(=O)CSc2nnc(-c3cccnc3)o2)sc(C(C)=O)c1C	HPGD block inconclusive
CS(=O)(=O)NCc1nnc(SCc2c(F)cccc2Cl)o1	none (no result: IMPase cell inh, HPGD block)
Cc1c(NS(=O)(=O)c2ccc(Cl)c(C(=O)OC(C)C(=O)NCc3ccco3)c2)c(=O)n(-c2ccccc2)n1C (centres undefined)	none (no result: IMPase cell inh, HPGD block)
CCN(CC)c1ccc(NC(=S)NC(=O)c2ccco2)cc1	ALDH1A1 block 25µM (no result: IMPase cell inh, HPGD block)
CCCCOc1cccc(C(=O)NC(=S)Nc2cccc(C(F)(F)F)c2)c1	ALDH1A1 block 8.9µM (no result: IMPase cell inh)
CC(=O)c1ccc(N2Cc3ccccc3/C2=N\C(=O)Nc2ccccc2)cc1	none
CC(C)CC(=O)NC(=S)NNC(=O)c1ccc([N+](=O)[O-])cc1	HPGD block 31.6µM (no result: IMPase cell inh)
CCN(CC(=O)NCCc1ccc(Cl)cc1)Cc1nc2ccccc2c(=O)[nH]1	none (no result: IMPase cell inh, HPGD block)
CCOc1ccc(CNC(=S)N/N=C/c2cccnc2)cc1	none (no result: IMPase cell inh)
O=C(Nc1cccc(F)c1)N1CCC2(CC1)CCN(C(=O)c1cc(C(F)(F)F)cc(C(F)(F)F)c1)CC2	none (no result: IMPase cell inh)
Cc1cc2c(N3CCCCC3C)ncnc2s1 (centres undefined)	none
COc1ccc(C(=O)Oc2ccc(C(c3c(C)[nH][nH]c3=O)c3c(C)[nH][nH]c3=O)cc2OC)cc1	none (no result: ALDH1A1 block, HPGD block)
Cc1ccc(C(=O)N/N=C/c2ccc(N3CCOCC3)cc2)c(C)c1	none (no result: IMPase cell inh, HPGD block)
O=C(NCc1ccccc1Cl)C1CCN(C(=O)c2sccc2-n2cccc2)CC1	ALDH1A1 block 1.4µM
O=C(/C=C/c1ccncc1)c1ccc(NC(=O)c2ccccc2F)cc1	ALDH1A1 block inconclusive, HPGD block 25µM (no result: IMPase cell inh)
COc1ccc(OC)c(CCNC(=O)CSc2ccsc2[N+](=O)[O-])c1	ALDH1A1 block 13µM (no result: IMPase cell inh, HPGD block)
CCn1c(SCc2nc3ccccc3nc2C)nnc1-c1cccs1	none
CC(C)(C)N1CSC(=S)N(Cc2ccccc2)C1	ALDH1A1 block 31.6µM (no result: IMPase cell inh, HPGD block)
CN(C)CCCNC(=O)c1cc(C(=O)c2ccc(F)cc2)c[nH]1	none (no result: IMPase cell inh, HPGD block)
CCOC(=O)CSC1=NC(=O)/C(=C\c2ccc(Cl)cc2)S1	ALDH1A1 block 20µM, HPGD block 2.2µM
COc1cccc(-n2nnnc2SCC(=O)Nc2ccc(C(C)=O)cc2)c1	IMPase cell inh inconclusive
c1ccc(Cn2c(CNc3nc4ccccc4n3CCN3CCOCC3)nc3ccccc32)cc1	none
CC(C)Oc1ccc(C(=O)NCC(=O)OCC(=O)N(C)Cc2cccs2)cc1	none (no result: IMPase cell inh, HPGD block)
Cc1ccc(NC(=O)c2ccccc2N(C)S(=O)(=O)c2ccccc2)c(C)c1	none (no result: IMPase cell inh)
O=C(NCc1ccco1)C(c1cccs1)N(C(=O)Cc1cccs1)c1ccccc1 (centres undefined)	none
COCCN(C(=S)Nc1c(C)cccc1C)C(C)c1cccnc1 (centres undefined)	none (no result: IMPase cell inh)
COc1ccccc1Oc1nc2c(c(=O)n(C)c(=O)n2C)n1Cc1cccc(Br)c1	none (no result: ALDH1A1 block, HPGD block)
COc1cc(/C=C(\C#N)c2nc3ccc(C)cc3[nH]2)c([N+](=O)[O-])cc1OC	none
COc1ccc(C(=O)CN2C(=O)NC(C)(c3ccccc3)C2=O)cc1OC (centres undefined)	none
COc1cc(/C=c2\s/c(=C(/C#N)C(=O)N3CCCC3)n(-c3ccccc3)c2=O)ccc1O	none
CN=C1NN=C(c2cc(C)n(-c3c(C)n(C)n(-c4ccccc4)c3=O)c2C)CS1	none (no result: IMPase cell inh)
Cc1nc(C(C)NC(=O)CCc2nnc(CCCc3ccccc3)o2)c(C)s1 (centres undefined)	none (no result: IMPase cell inh, HPGD block)
Cc1ccccc1-c1cc2c(nn1)-c1ccccc1C2=O	ALDH1A1 block 25µM, HPGD block inconclusive
CCn1cnc2sc(C)c(C)c2c1=O	none
O=C(CC1SC(=Nc2ccccc2)N(Cc2ccccn2)C1=O)Nc1ccc(Br)cc1 (centres undefined)	ALDH1A1 block 7.08µM, HPGD block inconclusive (no result: IMPase cell inh)
O=S(=O)(Nc1ccc(-n2cccc2)cc1)c1ccccc1	HPGD block inconclusive
CC(C)(C)NC(=O)CC(c1ccccc1)c1ccccc1O (centres undefined)	none
CC(=O)N1CCN(c2nc(N)c(C#N)c(CC#N)c2C#N)CC1	none (no result: IMPase cell inh, HPGD block)
CC(Oc1ccc(Cl)cc1Cl)C(=O)NC(=S)N1CCc2ccccc21 (centres undefined)	ALDH1A1 block 18µM
O=c1c2c3c(sc2nc2n1CCCCC2)CCCC3	ALDH1A1 block 35µM, HPGD block inconclusive
O=C(O)CCCCCN1C(=O)/C(=C/c2ccncc2)SC1=S	none (no result: IMPase cell inh)
Cc1nn(CC(=O)Nc2ccccn2)c(C)c1[N+](=O)[O-]	none
O=C(CSc1nnnn1C1CCCC1)Nc1cccc(NC(=O)c2ccco2)c1	ALDH1A1 block inconclusive
Cc1ccc(/C=N/n2cnc3sc(-c4ccccc4)cc3c2=O)o1	ALDH1A1 block 32µM, HPGD block inconclusive
O=C(NCc1ccccc1)c1ccc(Cl)cc1[N+](=O)[O-]	HPGD block 13µM
N#Cc1ncn(-c2ccc(Oc3ccccc3)cc2)c1N	none (no result: IMPase cell inh, HPGD block)
O=C(NCCc1ccccc1)C(=O)c1c(-c2ccccc2)[nH]c2ccccc12	none (no result: IMPase cell inh)
O=C(CSc1nc(O)c(C2CCCCC2)c(=O)[nH]1)N1CCOCC1	none (no result: IMPase cell inh, HPGD block)
COc1ccc(C2/C(=C(/O)c3ccccc3)C(=O)C(=O)N2CO)cc1 (centres undefined)	ALDH1A1 block inconclusive
COc1ccc(CCN2C(=O)CN(Cc3ccccc3)CC2=O)cc1OC	none (no result: IMPase cell inh)
COc1ccc(CNC(=O)CN(C(=O)c2cc3sccc3n2C)C2CCCC2)cc1	ALDH1A1 block inconclusive
CCOc1ccc(C(C#N)N2CCOCC2)cc1OC (centres undefined)	ALDH1A1 block 10µM
O=C(CN(C1CC1)S(=O)(=O)c1ccc(S(=O)(=O)N2CCCCCC2)cc1)Nc1ccccc1	none
CCCCC(=O)NNC(=S)NC(=O)c1cccc([N+](=O)[O-])c1	ALDH1A1 block 1.8µM, HPGD block 8.9µM
Cc1ccc(S(=O)(=O)N(CC(O)Cn2c3ccccc3c3ccccc32)c2cccc(C(N)=O)c2)cc1 (centres undefined)	none (no result: ALDH1A1 block, HPGD block)
CCC1=NN(C(=O)C(=O)Nc2ccc(OC)cc2)C(O)(C(F)(F)F)C1 (centres undefined)	ALDH1A1 block inconclusive
CC(=O)Cc1nsc(Nc2ccc(F)cc2)n1	none (no result: IMPase cell inh, HPGD block)
CN1CCN(C(=O)CCCOc2ccc(Cl)cc2Cl)CC1	ALDH1A1 block inconclusive, HPGD block 20µM
COc1ccc(N2CCN(C(=O)c3ccc(-n4nc(C)cc4C)cc3)CC2)cc1	none
COc1ccc(/C(O)=C2\C(=O)C(=O)N(CC3CCCO3)C2c2cc(OC)ccc2OC)cc1 (centres undefined)	ALDH1A1 block inconclusive
COCCCn1c(-c2ccc(S(=O)(=O)N3CCOCC3)cc2)csc1=Nc1ccccc1	ALDH1A1 block 14µM, HPGD block inconclusive
O=C(CN1CCN(C/C=C/c2ccccc2)CC1)Nc1cc([N+](=O)[O-])ccc1Cl	ALDH1A1 block 10µM (no result: IMPase cell inh)
CCc1nnc2cccc(Cl)n12	none (no result: IMPase cell inh, HPGD block)
O=C(Nc1ccc2oc(=O)ccc2c1)c1cc2ccccc2o1	HPGD block inconclusive
